# According to publication PMC6792352, “Limited Chemical Structural Diversity Found to Modulate Thyroid Hormone Receptor in the Tox21 Chemical Library” (Environmental Health Perspectives, 2019):
# Structures can show the parent of a compound that is named as a salt.
# System: thyroid hormone receptor (endogenous TRα and TRβ)
# Parameters: species or system GH3-TRE-Luc (rat pituitary); GH3-TRE-Luc luciferase reporter, antagonist mode against 1 nM T3, loss of signal, qHTS
# Settings: read-out: Average AC50 (uM) GH3-TRE-Antag, antagonist mode, 1 nM T3, no GH3 cytotoxicity hit
row,Structure (SMILES),AC50 [µM]
1,O=C(/C=C/C=C/c1ccc2c(c1)OCO2)N1CCCCC1 [Piperine],73.5
2,Cc1cc(C)c(/C=C2\C(=O)Nc3ccccc32)[nH]1 [SU-5416],18.1
3,Cl[C@H]1[C@H](Cl)[C@@H](Cl)[C@@H](Cl)[C@H](Cl)[C@H]1Cl [Lindane],81.2
4,CCN(CC)c1ccc(C(=O)c2ccccc2C(=O)O)c(O)c1 [2-[4-(Diethylamino)-2-hydroxybenzoyl]benzoic acid],43.7
5,c1ccc2c(c1)ccc1ccccc12 [Phenanthrene],50.1
6,c1cnc2cc3c(cc2n1)[C@@H]1CNC[C@H]3C1 [Varenicline dihydrochloride],63.5
7,CCCc1c(OCCCCc2nnn[nH]2)ccc(C(C)=O)c1O [Tomelukast],49.2
8,CC(C)C(C(=O)OC(C#N)c1cccc(Oc2ccccc2)c1)c1ccc(Cl)cc1 (centres unmarked) [Fenvalerate],37.1
9,O=C1OC(OC(=O)c2cccnc2Nc2cccc(C(F)(F)F)c2)c2ccccc21 (centres unmarked) [Talniflumate],9.92
10,CN1C(=O)[C@@H](NC(=O)c2cc3ccccc3[nH]2)N=C(c2ccccc2)c2ccccc21 [Devazepide],6.13
11,C=CC(=O)OCCC#N [2-Cyanoethyl prop-2-enoate],62.7
12,CCc1ccc(CCOc2ccc(CC3SC(=O)NC3=O)cc2)nc1 (centres unmarked) [Pioglitazone hydrochloride],> 50
13,CCC(=O)/C=C/c1ccc(OC)cc1 [1-(4-Methoxyphenyl)-1-pentene-3-one],79.8
14,O=[N+]([O-])c1c(Cl)c(Cl)c(Cl)c(Cl)c1Cl [Pentachloronitrobenzene],> 90
15,COc1ccc2c(c1)c1c3n2CCN(C)C3=NCC1 [Metralindole],28.1
16,Cc1ccccc1C(=O)Nc1ccc(C(=O)N2CCCC(O)c3cc(Cl)ccc32)c(C)c1 (centres unmarked) [Tolvaptan],21.9
17,CCCCCc1ccc(C)cc1O [Amylmetacresol],23.6
18,CC1(C)[C@H](C(=O)O[C@H](C#N)c2cccc(Oc3ccccc3)c2)[C@@H]1C=C(Cl)Cl [alpha-Cypermethrin],> 90
19,COc1nc(N)nc2c1ncn2[C@@H]1O[C@H](CO)[C@@H](O)[C@@H]1O [Nelarabine],25.2

row,Structure (SMILES),AC50 [µM]
1,"O=C(O)c1cc(I)cc(I)c1I [2,3,5-Triiodobenzoic acid]",> 100
2,CCOC(=O)Oc1c(OC)cc(C(=O)O[C@@H]2C[C@@H]3CN4CCc5c([nH]c6cc(OC)ccc56)[C@H]4C[C@@H]3[C@H](C(=O)OC)[C@H]2OC)cc1OC [Syrosingopine],19
3,C[C@]12CC[C@H]3[C@@H](CC[C@@]45O[C@@H]4C(O)=C(C#N)C[C@]35C)[C@@H]1CC[C@@H]2O [Trilostane],> 50
4,S=P(N1CC1)(N1CC1)N1CC1 [Thiotepa],37.9
5,CC[C@H](NC(=O)c1cc(F)ccc1NS(=O)(=O)c1cccc2cccnc12)c1ccccc1 [AVE3295],56.9
6,COc1ccc2[nH]c([S+]([O-])Cc3ncc(C)c(OC)c3C)nc2c1 (centres unmarked) [Omeprazole],> 50
7,C/C=C1\C(=O)C[C@H]2[C@@H]3CCC4=CC(=O)CC[C@]4(C)[C@H]3CC[C@]12C [Guggulsterone Z],39.2
8,"c1ccc(-c2nc[nH]c2-c2ccccc2)cc1 [4,5-Diphenylimidazole]",24.1
9,COc1ccc(Cc2nccc3cc(OC)c(OC)cc23)cc1OC [Papaverine hydrochloride],15.6
10,Cl/C=C\C[N+]12CN3CN(CN(C3)C1)C2 [Chloroallyl methenamine chloride],89.1
11,"O=C1CCN(c2ccccc2)N1 [3-Pyrazolidinone,1-phenyl-]",> 90
12,"O=C(c1ccc(O)cc1)c1ccc(O)cc1O [2,4,4'-Trihydroxybenzophenone]",> 90
13,"Oc1ccc(C(=C(Cl)Cl)c2ccc(O)cc2)cc1 [Bis(4-hydroxyphenyl)-2,2-dichloroethylene]",38.4
14,CCCCC[Si](OCC)(OCC)OCC [Triethoxypentylsilane],45.9
15,CCCCCCCCCCCCCCCC(=O)O[C@@H]1CC(C)=C(/C=C/C(C)=C/C=C/C(C)=C/C=C/C=C(C)/C=C/C=C(C)/C=C/C2=C(C)C[C@@H](OC(=O)CCCCCCCCCCCCCCC)CC2(C)C)C(C)(C)C1 [Physalien],39.2
16,C[C@]12CC[C@@H]3c4ccc(O)cc4CC[C@H]3[C@@H]1CC[C@H]2O [17alpha-Estradiol],27
17,"COc1ccc(C(=O)c2ccccc2O)c(O)c1 [2,2'-Dihydroxy-4-methoxybenzophenone]",> 20
18,"O=C(CS)OCCOC(=O)CS [Ethane-1,2-diyl bis(sulfanylacetate)]",51.5
19,Cc1ccccc1CO[C@@H]1C[C@@]2(C(C)C)CC[C@]1(C)O2 (racemic) [Cinmethylin],38.4
